Source: PubChem
The full list was thinned out, with hits kept by preference.
RMI FANCM FP – inhibitors of human RMI core complex binding to FANCM MM2 | Fluorescence polarization, RMI core complex with F-MM2 peptide; hits give low values | FP signal (polarization) at 33 µM | 70,000 tested, 0.58% active; in the data active means FP signal below about 40
An asterisk follows results filed as active; ! = a repeat was not active.

SMILES	RMI FANCM FP
Cc1onc(-c2ccccc2)c1C(=O)NC1C(=O)N2[C@@H]1SC(C)(C)[C@@H]2C(=O)O (stereo partly drawn)	9*
COC(=O)/C(C)=C\CC12OC(C)(C)C3CC(C=C4C(=O)c5c(O)c6c(c(CCC(C)(C)Cl)c5OC431)OC1(C)CCC(=C(C)C)C6C1)C2=O (stereo not drawn)	62
O=S(=O)(N/N=C\c1cc(Br)ccc1O)c1ccccc1	59
O=C(CCc1nc2sc3c(c2c(=O)[nH]1)CCCCC3)N1CCN(Cc2ccc3c(c2)OCO3)CC1	28*
Cn1c(=O)c2c(O)c(C=Nc3cccc([N+](=O)[O-])c3)c(=O)n(C)c2n(C)c1=O	28*
COc1ccc(-c2cc(-c3ccccc3)nc(SCC(=O)NCC3CCCO3)c2C#N)cc1 (stereo not drawn)	94
Cc1cc(NC(=O)C(=O)NCCCc2ccc(N(C)C)cc2)no1	68
Cc1ccccc1CSc1nnc(CCC(=O)O)c(=O)n1N	54
CCN1CCCc2cc(CCNC(=O)c3ccc(Br)o3)ccc21	48
Cc1cc(Cl)cc2sc(NCC3CCCO3)nc12 (stereo not drawn)	64
Cc1ccc(N2C(=O)C3N=NN(Cc4nc(-c5cccc(Br)c5)no4)C3C2=O)cc1F (stereo not drawn)	64
COc1ccc(N=Cc2ccc(N(C)C)c(C#N)c2)cc1	54
Cc1nc(SCc2nc(-c3cccc(C(F)(F)F)c3)no2)[nH]c(=O)c1CCO	62
C[C@]12CC=CCC1CCC1C2CC[C@](C)(C(=O)O)C1/C=C1/Nc2ccccc2C1=O (stereo partly drawn)	35*!
O=C(c1cccnc1Oc1ccccc1)N1CCN(C2c3ccccc3-c3ccccc32)CC1	57
Cc1ccn2c(C(=O)N/N=C\c3ccc(OCc4ccccc4)cc3)c(C)nc2c1	57
CCOc1ccc(-c2cc(=O)c3ccc(NC(=O)c4cccs4)cc3o2)cc1	81
Cc1ccc(-c2csc(Cc3nc(-c4ccc(C)cc4)cs3)n2)cc1	57
